The results in this text go back to PMC5540273 (PLoS ONE, 2017).
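Further: kd values determined as follow-up on hits from a single-replicate KINOMEscan panel screen.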

For one assay, the system named is CDKL2.
`O=C(Nc1n[nH]c2cc(-c3cccc(F)c3F)ccc12)C1CC1` [SB-733894] returned a dissociation constant (Kd) of 0.3 µM. The same measure, in the same setting: for `O=C(Nc1n[nH]c2nc(-c3nccs3)c(Br)cc12)C1CC1` [SB-742251] the value was 0.48 µM. Compound `O=C(Nc1n[nH]c2nc(-c3nccs3)c(Br)cc12)C1CCCC1` [SB-742609] gave a Kd of 0.5 µM.

In another assay the test system is CIT.
For the compound `Cc1cccc(-c2nc(Nc3ccncc3)c3ccccc3n2)n1` [GW855857], binding was put at a Kd of 0.44 µM. Same read-out and setting: for `O=C(Nc1ccccc1)Nc1cccc(Oc2ccc3nccn3n2)c1` the value was 0.0011 µM; for `Cc1ccc(NC(=O)Nc2cccc(Cl)c2)cc1-c1ccc(C(=O)Nc2ccncc2)cc1` [GSK1398468], 0.15 µM.

A further assay deals with CLK3.
As to `COc1ccc(Nc2nccc(NCCNC(=O)Nc3ccccc3F)n2)cc1` [GSK1379901], the Kd was over 10 µM.

`COc1cc2nccc(Nc3ccc(NC(=O)c4ccc(C)cc4)c(O)c3)c2cc1OC.Cl` [GW440132] yielded a Kd of over 10 µM. On the same count and under the same terms, for `Cn1cncc1-c1ccc2ncnc(Nc3ccc(OCc4ccccc4)cc3)c2c1` [GW320571] the value was over 10 µM.

The next assay deals with CSF1R.
For the compound `Cn1ccc2ncnc(Oc3ccc(NC(=O)Nc4ccccc4)cc3)c21`, binding was put at a Kd of 0.082 µM. The same measure, in the same setting: for `CC(=O)Nc1nc2cnc(Nc3cc(NC(=O)c4cccc(CCC#N)c4)ccc3C)nc2s1` the value was over 10 µM; for `O=C(Nc1ccccc1)Nc1cccc(Oc2ccc3nccn3n2)c1`, 0.027 µM.

The next assay concerns CSNK1E.
With `COc1ccc(Nc2nccc(NCCNC(=O)Nc3ccccc3F)n2)cc1` [GSK1379901], the Kd was over 10 µM.

On to `Cn1cncc1-c1ccc2ncnc(Nc3ccc(OCc4ccccc4)cc3)c2c1` [GW320571], for which the Kd is over 10 µM. In the case of `CN(C)CCN(C)C(=O)c1cc(-c2ccncc2)c(-c2ccc(Cl)c(O)c2)o1.Cl.Cl` [SB-710397], the Kd turned out to be 0.41 µM.

Consider `CC(C)(C)c1ccc(C(=O)Nc2cn3cc(-c4cccnc4)ccc3n2)cc1`, for which the Kd was found to be 0.11 µM.

The term Kd denotes the equilibrium constant for the complex coming apart. A low value points to tighter binding.
